This note sets out measurements from the antibiotic and cytotoxicity screens of Wong et al. (2023).

The structures appear in SMILES notation. The whole screen tested about 39,000 compounds, of which about 3,300 (8.5%) were called active. This excerpt belongs to a sample that is enriched for actives.

This assay concerns HepG2. Description: cytotoxicity call (relative viability < 0.9). Conditions: 10 µM.
Consider `O=C(C1CC1)N1CCCN(C(=O)C2CC2)CC1`, for which the cytotoxicity call is “inactive”.
As to `C[C@@H]1CN([C@H](C)CO)S(=O)(=O)c2ccc(C#CC3(O)CCCC3)cc2O[C@@H]1CN(C)C(=O)Nc1ccccc1`, the cytotoxicity call is “active”.
The value for `CC(C)NC(=O)N(C)C[C@@H]1Oc2ccc(NS(=O)(=O)c3ccc(F)cc3)cc2C(=O)N([C@H](C)CO)C[C@H]1C` was “inactive”; that for `CC(C)C[C@@H]1NC(=O)[C@H]2C[C@@H](C(=O)NCCCC[N+](C)(C)C)[C@@H](c3cccc(OCCO)c3)N2C1=O` was “inactive”; that for `C[C@H](CO)N1C[C@H](C)[C@@H](CN(C)S(=O)(=O)c2cccs2)Oc2ccc(NS(=O)(=O)c3cccs3)cc2C1=O` was “inactive”.
As for `C[C@@H]1CCCCO[C@H](CN(C)C(=O)Nc2cccc3ccccc23)[C@@H](C)CN([C@H](C)CO)C(=O)c2cc(NC(=O)C3CCCCC3)ccc2O1`, the cytotoxicity call was “inactive”.
The value for `C[C@H](CO)N1C[C@H](C)[C@H](CN(C)Cc2cncnc2)Oc2cc(C#CC3CCCC3)ccc2S1(=O)=O` was “inactive”.
Turning to `COc1ccc(NC(=O)N(C)C[C@H]2OCCCC[C@@H](C)Oc3ccc(NC(=O)C4CCCCC4)cc3C(=O)N([C@H](C)CO)C[C@@H]2C)cc1`, the cytotoxicity call was “inactive”.
Regarding `C[C@@H]1CN([C@@H](C)CO)C(=O)Cc2cc(NS(=O)(=O)c3ccccc3)ccc2O[C@@H]1CN(C)S(=O)(=O)c1ccc(F)cc1`, the cytotoxicity call was “inactive”.
For `C[C@@H]1CCCCO[C@H](CN(C)C(=O)NC2CCCCC2)[C@@H](C)CN([C@H](C)CO)C(=O)c2cc(NC(=O)Nc3ccc(F)cc3)ccc2O1`, the cytotoxicity call is “inactive”.
As for `C[C@H]1CCCCO[C@@H](CN(C)C(=O)Nc2cccc3ccccc23)[C@@H](C)CN([C@@H](C)CO)C(=O)c2cc(NS(=O)(=O)c3cn(C)cn3)ccc2O1`, the cytotoxicity call is “active”.
Consider `C[C@@H]1CN([C@@H](C)CO)C(=O)c2cccc(NC(=O)c3nc4ccccc4s3)c2O[C@H]1CN(C)CC1CCCCC1`, for which the cytotoxicity call is “inactive”.
Regarding `C[C@@H]1CCCCO[C@@H](CN(C)Cc2ccc(C(F)(F)F)cc2)[C@@H](C)CN([C@@H](C)CO)C(=O)c2cc(NS(=O)(=O)c3ccccc3)ccc2O1`, the cytotoxicity call was “active”.
For `C[C@@H]1CCCCO[C@@H](CN(C)Cc2ccc3c(c2)OCO3)[C@H](C)CN([C@@H](C)CO)C(=O)c2cc(NC(=O)Nc3ccc4c(c3)OCO4)ccc2O1`, the cytotoxicity call is “inactive”.
For the molecule `C[C@@H]1CCCCO[C@@H](CN(C)CC2CCCCC2)[C@@H](C)CN([C@@H](C)CO)C(=O)c2cc(NS(=O)(=O)c3ccc(F)cc3)ccc2O1`, the cytotoxicity call was “inactive”.
As for `C[C@@H]1CN([C@H](C)CO)C(=O)c2cccc(NC(=O)Nc3cccc4ccccc34)c2O[C@@H]1CN(C)Cc1ccc(Oc2ccccc2)cc1`, the cytotoxicity call was “inactive”.
On to `COc1ccc(NC(=O)Nc2ccc3c(c2)CC(=O)N([C@H](C)CO)C[C@H](C)[C@@H](CN(C)Cc2ccc(-c4ccccc4)cc2)O3)cc1`, for which the cytotoxicity call was “inactive”.
For `C[C@H]1CN([C@@H](C)CO)C(=O)c2cccc(NC(=O)CCCCCC(=O)Nc3ccccc3N)c2O[C@@H]1CN(C)CC1CCCCC1`, the cytotoxicity call was “active”.
On to `C[C@@H]1CN([C@@H](C)CO)C(=O)c2cc(NC(=O)Nc3ccc(C(F)(F)F)cc3)ccc2O[C@@H]1CN(C)Cc1ccc(Oc2ccccc2)cc1`, for which the cytotoxicity call was “active”.
Regarding `COCCOC(=O)N1C(=O)[C@@]2(c3cc(C#CC4=CCCCC4)ccc31)[C@H](c1ccccc1OCCO)N1[C@H](c3ccccc3)[C@H](c3ccccc3)OC(=O)[C@H]1[C@@H]2C(=O)N1CCCCCCC1`, the cytotoxicity call is “inactive”.
Regarding `C[C@@H]1CN([C@@H](C)CO)C(=O)Cc2cc(NC(=O)Nc3ccc(F)cc3)ccc2O[C@@H]1CN(C)Cc1ccc(-c2ccccc2)cc1`, the cytotoxicity call was “active”.
`CO[C@@H]1CN(C)C(=O)c2ccc(NS(C)(=O)=O)cc2OC[C@@H](C)N(C(=O)c2ccc3c(c2)OCO3)C[C@@H]1C`: the cytotoxicity call is “inactive”.
The value for `CC(C)NC(=O)N(C)C[C@H]1Oc2ccc(NC(=O)Nc3ccc4c(c3)OCO4)cc2C(=O)N([C@@H](C)CO)C[C@H]1C` was “inactive”; that for `Cc1noc(C)c1S(=O)(=O)Nc1ccc2c(c1)C(=O)N([C@@H](C)CO)C[C@H](C)[C@@H](CN(C)C(=O)NC1CCCCC1)O2` was “inactive”; that for `CC(C)NC(=O)Nc1ccc2c(c1)C(=O)N([C@H](C)CO)C[C@H](C)[C@@H](CN(C)Cc1ccc(C(F)(F)F)cc1)OCCCC[C@H](C)O2` was “inactive”.
Regarding `C[C@@H]1CN([C@@H](C)CO)C(=O)c2cc(NC(=O)NC3CCCCC3)ccc2O[C@@H]1CN(C)Cc1ccc(-c2ccccc2)cc1`, the cytotoxicity call was “active”.
As to `C[C@@H]1CCCCO[C@H](CN(C)C(=O)Nc2ccc(C(F)(F)F)cc2)[C@@H](C)CN([C@H](C)CO)C(=O)c2cc(NC(=O)CCC(F)(F)F)ccc2O1`, the cytotoxicity call is “inactive”.
For the molecule `COc1ccc2c3c([nH]c2c1)[C@@H](CO)N(Cc1ccc(cc1)Cl)C[C@]13CCN(CC1)Cc1ccccc1`, the cytotoxicity call was “active”.
In the case of `O=C(O)CN1CCOC1=O`, the cytotoxicity call was “inactive”.
The same measure for `CCS(=O)(=O)Nc1ccc2c(c1)C(=O)N(C)[C@@H]1CC[C@@H](CC(=O)NCc3ccccc3F)O[C@H]1CO2`: “inactive”; for `COc1ccc(NC(=O)N(C)C[C@H]2Oc3ccc(NS(C)(=O)=O)cc3CC(=O)N([C@@H](C)CO)C[C@H]2C)cc1`: “inactive”; for `C[C@@H]1CCCCO[C@H](CN(C)Cc2ccc(C(F)(F)F)cc2)[C@@H](C)CN([C@@H](C)CO)C(=O)c2cc(NS(=O)(=O)c3ccc(Cl)cc3)ccc2O1`: “active”.
On to `C[C@@H]1CN([C@H](C)CO)S(=O)(=O)c2ccc(C#CCC3CCCC3)cc2O[C@@H]1CN(C)C(=O)CN(C)C`, for which the cytotoxicity call is “inactive”.
With `C(=N\c1nc2ccccc2[nH]1)/N(c1ccccc1)c1ccccc1`, the cytotoxicity call was “active”.
As for `C[C@@H]1CCCCO[C@@H](CN(C)S(=O)(=O)c2cn(C)cn2)[C@H](C)CN([C@H](C)CO)C(=O)c2cc(NS(C)(=O)=O)ccc2O1`, the cytotoxicity call is “inactive”.
On to `C[C@@H]1CN([C@@H](C)CO)C(=O)c2cccc(NC(=O)Nc3ccc(C(F)(F)F)cc3)c2O[C@@H]1CN(C)Cc1ccc(Oc2ccccc2)cc1`, for which the cytotoxicity call is “active”.
As to `COc1cccc(S(=O)(=O)N2C[C@@H](O)COC[C@H]3O[C@@H](CC(=O)N4CCN(c5ccccc5)CC4)CC[C@@H]32)c1`, the cytotoxicity call was “inactive”.
For the molecule `C[C@@H]1CN([C@H](C)CO)S(=O)(=O)c2ccc(C#Cc3ccncc3)cc2O[C@@H]1CN(C)C(=O)C1CCOCC1`, the cytotoxicity call is “active”.
Turning to `COc1ccc2c3c(n(c2c1)C)[C@H](CO)N(C[C@]13CN(C1)S(=O)(=O)C)C(=O)CN(C)C`, the cytotoxicity call is “inactive”.
In the case of `COCCCNC(=O)[C@@]1(Sc2ccc(C)cc2)CC(=O)N(Cc2cc(C(F)(F)F)cc(C(F)(F)F)c2)[C@@H]1c1ccc(CO)cc1I`, the cytotoxicity call is “inactive”.
Take `C[C@@H]1CCCCO[C@H](CN(C)CC2CC2)[C@H](C)CN([C@@H](C)CO)C(=O)c2cc(NC(=O)Nc3ccccc3)ccc2O1`: the cytotoxicity call is “inactive”.
Consider `C[C@@H]1CN([C@H](C)CO)C(=O)c2cccc(NC(=O)c3ccncc3)c2O[C@H]1CN(C)Cc1ccc(C(=O)O)cc1`, for which the cytotoxicity call is “inactive”.
Consider `Cc1ccc(S(=O)(=O)Nc2ccc3c(c2)C(=O)N([C@@H](C)CO)C[C@H](C)[C@@H](CN(C)S(=O)(=O)c2ccc(F)cc2)O3)cc1`, for which the cytotoxicity call was “inactive”.
Take `CC(=O)c1cccc(S(=O)(=O)N2[C@@H]3CC[C@@H](C3)[C@H]2c2nc3cccc(OCc4ccc(F)cc4)c3[nH]2)c1`: the cytotoxicity call is “inactive”.
In the case of `C[C@@H]1CN([C@H](C)CO)C(=O)c2cc(NC(=O)Cc3ccccc3)ccc2O[C@@H](C)CCCCO[C@@H]1CN(C)S(=O)(=O)c1ccc(F)cc1`, the cytotoxicity call is “inactive”.
In the case of `C[C@@H]1CN([C@H](C)CO)C(=O)c2c(c3ccccc3n2C)-c2ccccc2CO[C@H]1CN(C)Cc1ccccc1`, the cytotoxicity call is “active”.
In the case of `C[C@@H]1CCCCO[C@@H](CN(C)C(=O)CCC(F)(F)F)[C@@H](C)CN([C@H](C)CO)C(=O)c2cc(NC(=O)Cc3ccccc3)ccc2O1`, the cytotoxicity call was “inactive”.
For the molecule `C[C@H](CO)N1C[C@H](C)[C@H](CN(C)C(=O)Nc2cccc3ccccc23)Oc2ccc(NC(=O)Cn3cnnn3)cc2CC1=O`, the cytotoxicity call is “inactive”.
`C[C@@H]1CN([C@H](C)CO)C(=O)Cc2cc(NC(=O)CCN3CCOCC3)ccc2O[C@@H]1CN(C)Cc1ccc(C(=O)O)cc1`: the cytotoxicity call is “inactive”.
On to `CCCCOc1ccc(OCCCN2CCOCC2)cc1.Cl`, for which the cytotoxicity call is “inactive”.
The value for `C[C@@H]1CN([C@@H](C)CO)C(=O)c2cc(NS(=O)(=O)c3ccccc3)ccc2O[C@@H](C)CCCCO[C@@H]1CN(C)C(=O)Nc1ccc2c(c1)OCO2` was “inactive”; that for `C[C@H](CO)N1C[C@H](C)[C@@H](CN(C)C(=O)Nc2cccc(Oc3ccccn3)c2)OCc2cnnn2CCCC1=O` was “inactive”.
`C[C@H]1CN([C@@H](C)CO)C(=O)c2cc(NS(=O)(=O)c3ccccc3)ccc2O[C@H]1CN(C)S(=O)(=O)c1cccs1`: the cytotoxicity call was “inactive”.
As to `COc1ccc([Si](C)(C)[C@@H]2[C@@H](CC(=O)N3Cc4ccccc4C[C@H]3CO)O[C@]3(C(=O)N(Cc4cccc(N5C(=O)c6cccc7cccc5c67)c4)c4ccccc43)[C@H]2C)cc1`, the cytotoxicity call is “inactive”.
The same measure for `Cc1noc(C)c1S(=O)(=O)Nc1ccc2c(c1)CC(=O)N([C@@H](C)CO)C[C@H](C)[C@H](CN(C)S(=O)(=O)c1ccc(Cl)cc1)O2`: “inactive”.
Turning to `Cc1ccc(S(=O)(=O)Nc2ccc3c(c2)C(=O)N([C@@H](C)CO)C[C@@H](C)[C@H](CN(C)S(=O)(=O)c2ccc(Cl)cc2)OCCCC[C@@H](C)O3)cc1`, the cytotoxicity call is “inactive”.
In the case of `Cn1cnc(S(=O)(=O)N[C@@H]2C=C[C@@H](CC(=O)NCC3CC3)O[C@H]2CO)c1`, the cytotoxicity call was “inactive”.
On to `NNS(=O)(=O)c1ccc(Cl)cc1`, for which the cytotoxicity call is “inactive”.
`C[C@@H]1CCCCO[C@@H](CN(C)S(=O)(=O)c2cccs2)[C@H](C)CN([C@H](C)CO)C(=O)c2cc(NS(=O)(=O)c3cn(C)cn3)ccc2O1`: the cytotoxicity call was “inactive”.
For `Cc1noc(C)c1S(=O)(=O)Nc1cccc2c1O[C@@H](CN(C)S(=O)(=O)c1ccc(F)cc1)[C@@H](C)CN([C@H](C)CO)C2=O`, the cytotoxicity call was “inactive”.
Take `COCC#Cc1cnc2c(c1)C(=O)N([C@H](C)CO)C[C@@H](C)[C@H](CN(C)C(=O)c1cnccn1)O2`: the cytotoxicity call is “inactive”.
Turning to `COc1ccc(NC(=O)Nc2cccc3c2O[C@H](CN(C)S(=O)(=O)c2cn(C)cn2)[C@H](C)CN([C@@H](C)CO)C3=O)cc1`, the cytotoxicity call was “inactive”.
With `C[C@@H]1CN([C@@H](C)CO)C(=O)c2cc(NC(=O)Cc3ccccc3)ccc2O[C@H]1CN(C)Cc1ccc(Oc2ccccc2)cc1`, the cytotoxicity call is “inactive”.
